Experimental findings from PubChem BioAssay (NCI) are described below.

Some test systems named below: HCT-15 colon; HT29 colon; SNB-19 CNS; U251 CNS; PC-3 prostate; SK-MEL-5 melanoma; UACC-62 melanoma; LOX IMVI melanoma; SK-MEL-28 melanoma; SNB-75 CNS.
Common to all, as to assay: NCI-60 one-dose screen, 48 h (100 = growth as untreated, 0 = no growth, -100 = all killed)
Common to all, as to conditions: 10 µM unless noted

The panel holds about 83,000 compounds, 20% with a hit somewhere; the sample as a whole holds those more often.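 Compound tested at a single concentration for 48 hours in 96-well plates; a percent growth value below 10 was scored as active.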 Unmarked numbers belong to inactive results. The source made the active and inactive calls.

`O=C(Cc1ccc(/C=C/C(=O)c2ncc[nH]2)cc1)Nc1cc(F)c(F)c(F)c1`: the growth is 11.9% in the experiment on HCT-15 colon; 18.1% with HT29 colon; 43.4% with SNB-19 CNS; 8.91% (active) in the experiment with U251 CNS; 48.2% in the experiment with PC-3 prostate; 97.7% in the experiment with SK-MEL-5 melanoma. Moreover, the growth with UACC-62 melanoma is 74.5%; with LOX IMVI melanoma it was -3.1% (active); in the experiment on SK-MEL-28 melanoma, 103%.

In the case of `O=C(c1c[nH]c2ccccc12)c1n[nH]c(=S)n1-c1ccc([N+](=O)[O-])cc1`, the growth in the experiment on HCT-15 colon is 64.7%; in the experiment on HT29 colon, 98.6%; in the experiment with SNB-19 CNS, 116%; with U251 CNS, 105%; in the experiment with PC-3 prostate it was 83.9%; in the experiment on SK-MEL-5 melanoma it was 88.3%. Moreover, the growth in the experiment with UACC-62 melanoma was 93.1%; in the experiment with LOX IMVI melanoma it was 100%; in the experiment with SK-MEL-28 melanoma, 107%.

As to `Cc1ccc2c(c1)nc(C)n2-c1ncnc2c1CC(C)c1cc(O)ccc1N2C` (stereo unspecified), the growth was 26.7% with HCT-15 colon; 36.8% in the experiment with HT29 colon; 48.7% in the experiment with SNB-19 CNS; 20% in the experiment on U251 CNS; 29.6% in the experiment with PC-3 prostate; 23.7% with SK-MEL-5 melanoma. Further, the growth is 39.3% in the experiment on UACC-62 melanoma, 43% in the experiment on LOX IMVI melanoma and 61.1% in the experiment with SK-MEL-28 melanoma.

For the molecule `COc1ccccc1S(=O)(=O)Nc1ccc2c3c(cc(CCC(=O)NCCCCNc4cccc5c4C(=O)N(C4CCC(=O)NC4=O)C5=O)cc13)C(=O)N2C` (stereo unspecified), the growth in the experiment with HCT-15 colon is 68.4%; in the experiment on HT29 colon, 48.4%; with SNB-19 CNS, 7.56% (active); in the experiment on PC-3 prostate, 3.96% (active); with SK-MEL-5 melanoma it was -33% (active); in the experiment with UACC-62 melanoma, 43.9%. The results for the growth in the experiment with LOX IMVI melanoma and with SK-MEL-28 melanoma were 21.4% and 13.3%, respectively.

As for `O=C1CCCCN1c1ccc(C2=NCCCN2)cc1`, the growth in the experiment on HCT-15 colon is 101%; in the experiment with HT29 colon it was 87.6%; in the experiment on SNB-19 CNS, 89.2%; with U251 CNS, 79.3%; in the experiment with PC-3 prostate, 79.9%; with SK-MEL-5 melanoma, 97.5%. In addition, the growth was 90.3% in the experiment on UACC-62 melanoma, 87.7% in the experiment on LOX IMVI melanoma and 91.4% with SK-MEL-28 melanoma.

`Cc1nc2sc(C(=O)Nc3ccccn3)c(N)c2cc1C(C)O` (stereo unspecified): the growth with HCT-15 colon is 36.4%; with HT29 colon it was 27.4%; with SNB-19 CNS it was 64.7%; in the experiment with U251 CNS, 48.8%; with PC-3 prostate, 72.7%; in the experiment with SK-MEL-5 melanoma, 45%. In addition, the growth in the experiment with UACC-62 melanoma is 42.7%; with LOX IMVI melanoma, 67.1%; in the experiment with SK-MEL-28 melanoma, 67.4%.

For `Cn1c(=O)c2[nH]c(SC/C(=N/O)c3ccc(Br)cc3)nc2n(C)c1=O`, the growth was 76.4% in the experiment with HCT-15 colon; 70% in the experiment on HT29 colon; 38.6% in the experiment with SNB-19 CNS; 1.08% (active) in the experiment on U251 CNS; 49.3% in the experiment with PC-3 prostate; 33.4% in the experiment on SK-MEL-5 melanoma. Besides, the figures for the growth in the experiment with UACC-62 melanoma, in the experiment on LOX IMVI melanoma and in the experiment on SK-MEL-28 melanoma were -14.2% (active), 36.9% and 45.6%, respectively.

Regarding `CCCCCc1ccc(S(=O)(=O)Nc2ccc3nc(N)oc3c2)cc1`, the growth in the experiment with HCT-15 colon was 82.5%; with HT29 colon it was 89.4%; in the experiment with SNB-75 CNS it was 40.7%; with PC-3 prostate it was 57.2%; in the experiment with UACC-62 melanoma it was 43.7%; in the experiment on LOX IMVI melanoma, 36.3%. The growth with SK-MEL-28 melanoma is 74.7%.

In the case of `CCCCC#Cc1c(I)n(C2OC(CO[Si](C)(C)C(C)(C)C)C3OC(C)(C)OC32)c(=O)n(C(=O)c2ccccc2)c1=O` (stereo unspecified), the growth was 8.46% (active) in the experiment with HCT-15 colon; 0.292% (active) with HT29 colon; 72.3% in the experiment on SNB-19 CNS; -33.2% (active) in the experiment on U251 CNS; 43% with PC-3 prostate; 78.7% in the experiment on SK-MEL-5 melanoma. Further, the growth in the experiment with UACC-62 melanoma was 55.1%; with LOX IMVI melanoma, -65.2% (active); in the experiment on SK-MEL-28 melanoma it was -42.9% (active).

For the molecule `COc1cc(C=C2C(=O)NC(=S)NC2=O)cc(CN2CCCC2)c1O`, the growth in the experiment on HCT-15 colon was 105%; in the experiment on HT29 colon it was 109%; in the experiment with SNB-19 CNS, 105%; in the experiment with U251 CNS, 96.2%; in the experiment on PC-3 prostate it was 102%; with SK-MEL-5 melanoma, 111%. For the same molecule, the growth was 99.7% with UACC-62 melanoma, 97.6% in the experiment with LOX IMVI melanoma and 115% with SK-MEL-28 melanoma.

As for `CCOC(=O)c1ccc[nH]1`, the growth in the experiment on HCT-15 colon was 93.9%; in the experiment with HT29 colon it was 106%; in the experiment on SNB-19 CNS, 99.4%; in the experiment with U251 CNS it was 96.6%; in the experiment on PC-3 prostate, 91.8%; in the experiment with SK-MEL-5 melanoma, 98.4%. Besides, the results for the growth in the experiment with UACC-62 melanoma, in the experiment with LOX IMVI melanoma and in the experiment with SK-MEL-28 melanoma were 103%, 94.1% and 115%, respectively.

Take `CCOC(=O)c1cn2ncnc(Oc3ccc(NC(=O)NC4CC4)c(Cl)c3)c2c1C`: the growth in the experiment on HCT-15 colon was 81.7%; with HT29 colon it was 95.1%; in the experiment on SNB-19 CNS it was 89%; in the experiment with U251 CNS, 80.7%; with PC-3 prostate, 89.2%; with SK-MEL-5 melanoma, 88.7%. Moreover, the growth was 77.8% with UACC-62 melanoma, 85.4% in the experiment with LOX IMVI melanoma and 107% in the experiment on SK-MEL-28 melanoma.

For the molecule `COCCn1cc(-c2csc(-c3c[nH]c4ccccc34)n2)c2cccnc21`, the growth is 25.8% with HCT-15 colon; 11.6% in the experiment on HT29 colon; 65.5% in the experiment on SNB-19 CNS; 35.5% in the experiment on U251 CNS; 29.6% with PC-3 prostate; 54.8% with UACC-62 melanoma. Moreover, the growth in the experiment with LOX IMVI melanoma is 34.1%; with SK-MEL-28 melanoma, 64.4%.

On to `COc1cc2ncnc(Nc3ccc(S(=O)(=O)Nc4nccs4)cc3)c2cc1OCCCN1CCCC1`, for which the growth in the experiment on HCT-15 colon was 101%; with HT29 colon, 107%; with SNB-19 CNS, 103%; in the experiment with U251 CNS, 101%; with PC-3 prostate, 100%; with SK-MEL-5 melanoma, 105%. Also, the growth with UACC-62 melanoma was 97.2%; with LOX IMVI melanoma, 98.9%; with SK-MEL-28 melanoma it was 109%.

In the case of `CCN(CC)CCOc1ccc2c(-c3ccccc3)c(-c3ccc(OC)cc3)c(=O)oc2c1`, the growth in the experiment with HCT-15 colon was 11.4%; in the experiment on HT29 colon it was 17%; with SNB-19 CNS, 69%; with U251 CNS, 44.4%; in the experiment on PC-3 prostate, 65.4%; in the experiment with SK-MEL-5 melanoma it was 25.9%. Also, the growth with UACC-62 melanoma is -15% (active); in the experiment on LOX IMVI melanoma it was 29.3%; in the experiment with SK-MEL-28 melanoma it was 43.1%.

`CCN(CC)C(=O)C1=C(C)NC(=O)NC1c1ccc2c(c1)OCO2` (stereo unspecified): the growth in the experiment with HCT-15 colon was 105%; in the experiment on HT29 colon it was 107%; in the experiment with SNB-19 CNS, 96.2%; with U251 CNS, 102%; in the experiment with PC-3 prostate, 98.5%; in the experiment on SK-MEL-5 melanoma, 101%. Also, the results for the growth in the experiment on UACC-62 melanoma, with LOX IMVI melanoma and in the experiment with SK-MEL-28 melanoma were 102%, 95.6% and 115%, respectively.

Consider `CC(C)(C)c1ccc(C(=O)N/N=C/c2ccc(O)cc2O)cc1`, for which the growth with HCT-15 colon was 14.1%; in the experiment with HT29 colon, 26.4%; with SNB-19 CNS, 28.4%; in the experiment with U251 CNS, 19.6%; in the experiment with PC-3 prostate, 34.9%; with SK-MEL-5 melanoma, -46.1% (active). Also, the growth was 4.25% (active) with UACC-62 melanoma, 2.62% (active) in the experiment on LOX IMVI melanoma and 27.8% with SK-MEL-28 melanoma.

Take `Cc1ccc(S(=O)(=O)OCC#CCOS(=O)(=O)c2ccc(C)cc2)cc1`: the growth is 72.3% in the experiment with HCT-15 colon; 50.3% with HT29 colon; 22.6% in the experiment on U251 CNS; 70.4% in the experiment with PC-3 prostate; 59.4% with SK-MEL-5 melanoma; 42.4% with UACC-62 melanoma. For the same molecule, the figures for the growth with LOX IMVI melanoma and in the experiment on SK-MEL-28 melanoma were -35.8% (active) and 74.9%, respectively.

As for `S=c1ccnc[nH]1`, the growth in the experiment on HCT-15 colon was 103%; in the experiment with HT29 colon, 110%; in the experiment with SNB-19 CNS, 102%; in the experiment on U251 CNS, 102%; with PC-3 prostate, 100%; with SK-MEL-5 melanoma, 109%. For the same molecule, the growth in the experiment with UACC-62 melanoma was 102%; with LOX IMVI melanoma, 96.5%; in the experiment with SK-MEL-28 melanoma, 144%.
